# From PubChem BioAssay (Tox21)
# Inconclusive results are not listed. A call without a number means that no potency is given here. The source made the active and inactive calls. Unless noted, calls come from the whole dose curve. Numbered stars: 1 amine (or outer) side, 2 acyl side, 3 side chain; on linkers, the order of the positions; unused ones are H or OH. Bridge positions count the residues as written; N and C are the ends. Square brackets hold non-standard residues; d marks the D form. Peptide text beside a SMILES is read from it. I, II: the chains in the order shown. Actinocin(9to1) = Cc1c2oc3c(C)ccc(C(=O)[*:1])c3nc-2c(C(=O)[*:2])c(N)c1=O; NMeV = CN[C@H](C(=O)O)C(C)C; Sar = CNCC(=O)O
# Molecular target: Beta-2 adrenergic receptor (Homo sapiens) (UniProt P07550)
# Assay: Adrenergic beta2 receptor (ADRB2) small molecule agonists, cell-based qHTS assay (AID 1963593);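 note: CHO cells stably overexpressing human ADRB2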
# Details: CHO-ADRB2 cells, cAMP HTRF, 30 min; series mostly up to 92.4 µM
# In short: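 CHO cells stably over-expressing ADRB2 were plated overnight at 37C, then dosed with compounds plus a stimulation mix containing 100uM IBMX and 25uM Ro-20-1724 for 0.5hr at room temperature. cAMP was measured by HTRF competition, 1hr.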
# Beta-2 adrenergic receptor (Homo sapiens), sequence (P07550 whole entry, looked up): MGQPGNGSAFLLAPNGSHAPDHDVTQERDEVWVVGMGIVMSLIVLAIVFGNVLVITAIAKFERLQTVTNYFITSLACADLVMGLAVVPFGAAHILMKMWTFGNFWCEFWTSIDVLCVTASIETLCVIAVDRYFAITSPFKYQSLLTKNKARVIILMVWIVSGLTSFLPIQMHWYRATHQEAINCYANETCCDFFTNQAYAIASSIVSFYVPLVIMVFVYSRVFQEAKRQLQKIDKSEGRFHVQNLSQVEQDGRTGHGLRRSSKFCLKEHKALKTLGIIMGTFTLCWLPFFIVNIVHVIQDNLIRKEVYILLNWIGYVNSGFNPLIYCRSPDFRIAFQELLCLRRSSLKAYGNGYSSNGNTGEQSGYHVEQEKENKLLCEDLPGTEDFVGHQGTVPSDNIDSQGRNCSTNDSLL
SMILES,activation,Potency
Cc1cc(C)c(N=Nc2c(O)c(S(=O)(=O)O)cc3cc(S(=O)(=O)O)ccc23)cc1C,-2.26% [at 8.39 µM] (inactive),
C=COCCOCCOCCOC=C,,inactive
CC(=O)[O][Al][O]C(C)=O,,inactive
COc1ccc2cc(C=O)ccc2c1,,inactive
Cc1ccc(NC(=O)N(C)C)cc1NC(=O)N(C)C,,inactive
CCN(CC)CCN,,inactive
NC(=O)c1ncn([C@@H]2O[C@H](CO)[C@@H](O)[C@H]2O)c1O,,inactive
O=C(O)[C@@H]1[C@H]2C[C@H]3c4[nH]c5ccccc5c4CCN3C[C@@H]2CC[C@@H]1O,,inactive
CC[C@]1(O)C[C@@H]2CN(CCc3c([nH]c4ccccc34)[C@@](C(=O)OC)(c3cc4c(cc3OC)N(C)[C@H]3[C@@](O)(C(=O)OC)[C@H](OC(C)=O)[C@]5(CC)C=CCN6CC[C@]43[C@@H]65)C2)C1,,inactive
CCCCN(CCO)CCO,,inactive
CCOC(OCC)OCC,,inactive
C=CCOC(=O)CCCCCC,,inactive
O=C(O)[C@@H](O)[C@H](O)[C@H](O)[C@@H](O)C(=O)O,,inactive
CCCCCCCCCC(C)=O,,inactive
OC/C=C/CO,,inactive
CCCCCCCCCCCCC(=O)O,,inactive
Cc1ccc(S(=O)(=O)NC(=O)NC2CCCC2)cc1,,inactive
COc1c2ccoc2cc2oc(=O)ccc12,,inactive
CCCCCCCCC1CCC(=O)O1 (centres undefined),,inactive
CO[Si](C)(C)OC,,inactive
COCc1ccc(COC)cc1,,inactive
OC1(c2ccc(Cl)cc2)CCNCC1,,inactive
"Cc1c2oc3c(C)ccc(C(=O)N[C@@H]4C(=O)N[C@H](C(C)C)C(=O)N5CCC[C@H]5C(=O)N(C)CC(=O)N(C)[C@@H](C(C)C)C(=O)O[C@@H]4C)c3nc-2c(C(=O)N[C@@H]2C(=O)N[C@H](C(C)C)C(=O)N3CCC[C@H]3C(=O)N(C)CC(=O)N(C)[C@@H](C(C)C)C(=O)O[C@@H]2C)c(N)c1=O (I: T[dV]P[Sar][NMeV] / II: T[dV]P[Sar][NMeV]; ester I:1-I:C, II:1-II:C; linker I:N-II:N via Actinocin(9to1))",,inactive
Cc1ccc(C(C)c2ccc(C)c(C)c2)cc1C,,inactive

# Molecular target: D(2) dopamine receptor (Homo sapiens) (UniProt P14416)
# Assay: Dopamine D2 receptor (DRD2) small molecule agonists, cell-based qHTS assay (AID 1963594); note: nearly all actives have a fitted effect of over 35% in size
# Details: HEK293-DRD2 cAMP HTRF, agonist mode, 30 min; series mostly up to 92.4 µM
# In short: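 HEK293 cells stably expressing DRD2 were cultured 24 h at 37 C, then given Ro20-1724 (0.1 mM final) and compounds for 10 min at room temperature. NKH477 (200nM) was then added for 30 min. cAMP was read by HTRF.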
# D(2) dopamine receptor (Homo sapiens), sequence (P14416 whole entry, looked up): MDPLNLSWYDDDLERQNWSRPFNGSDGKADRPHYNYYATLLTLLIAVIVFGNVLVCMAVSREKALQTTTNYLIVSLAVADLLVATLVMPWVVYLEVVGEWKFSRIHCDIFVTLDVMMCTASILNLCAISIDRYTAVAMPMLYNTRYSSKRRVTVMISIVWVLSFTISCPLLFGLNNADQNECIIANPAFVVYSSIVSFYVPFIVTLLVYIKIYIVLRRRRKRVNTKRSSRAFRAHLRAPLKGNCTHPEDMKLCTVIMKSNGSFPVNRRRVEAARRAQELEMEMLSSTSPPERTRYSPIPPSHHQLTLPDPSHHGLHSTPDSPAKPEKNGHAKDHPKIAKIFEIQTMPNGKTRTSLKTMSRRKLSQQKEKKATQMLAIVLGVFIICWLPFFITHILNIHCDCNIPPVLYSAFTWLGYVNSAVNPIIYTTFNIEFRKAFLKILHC
SMILES,activation,Potency
Cc1cc(C)c(N=Nc2c(O)c(S(=O)(=O)O)cc3cc(S(=O)(=O)O)ccc23)cc1C,4.98% [at 8.39 µM] (inactive),
CC(=O)Nc1c(I)cc(I)c(C(=O)O)c1I,,inactive
C=COCCOCCOCCOC=C,,inactive
O=C1OC(=O)c2ccc3c4c(ccc1c24)C(=O)OC3=O,,inactive
CC(=O)[O][Al][O]C(C)=O,,inactive
Cc1occc1S,,inactive
CCCN1CCCC[C@H]1C(=O)Nc1c(C)cccc1C,,inactive
Cc1ccc(NC(=O)N(C)C)cc1NC(=O)N(C)C,,inactive
CCN(CC)CCN,,inactive
O=[N+]([O-])c1ccccc1Nc1ccccc1,,inactive
NC(=O)c1ncn([C@@H]2O[C@H](CO)[C@@H](O)[C@H]2O)c1O,,inactive
O=C(O)[C@@H]1[C@H]2C[C@H]3c4[nH]c5ccccc5c4CCN3C[C@@H]2CC[C@@H]1O,,inactive
CC1(C)C(C=C(Cl)Cl)C1C(=O)OCc1cccc(Oc2ccccc2)c1 (centres undefined),,inactive
O=C(O)c1ccccc1OP(=O)(O)O,,inactive
COC(OC)C(C)c1ccccc1 (centres undefined),,inactive
Nc1cc(=O)[nH]c(N)n1,,inactive
CCOC(OCC)OCC,,inactive
C=CCOC(=O)CCCCCC,,inactive

SMILES,activation,Potency
O=C(O)[C@@H](O)[C@H](O)[C@H](O)[C@@H](O)C(=O)O,,inactive
CCCCCCCCCC(C)=O,,inactive
OC/C=C/CO,,inactive
CCCCCCCCCCCCC(=O)O,,inactive
Cc1ccc(S(=O)(=O)NC(=O)NC2CCCC2)cc1,,inactive
CCCC(=O)c1ccccc1,,inactive
NC(=O)c1cccc([N+](=O)[O-])c1,,inactive
COc1c2ccoc2cc2oc(=O)ccc12,,inactive
CC(C)c1cccc(C(C)C)c1N,,inactive
CCCCCCCCC1CCC(=O)O1 (centres undefined),,inactive
Cc1cccc(Cl)c1,,inactive
CO[Si](C)(C)OC,,inactive
COCc1ccc(COC)cc1,,inactive
c1c[nH]cn1,,inactive
"Cc1c2oc3c(C)ccc(C(=O)N[C@@H]4C(=O)N[C@H](C(C)C)C(=O)N5CCC[C@H]5C(=O)N(C)CC(=O)N(C)[C@@H](C(C)C)C(=O)O[C@@H]4C)c3nc-2c(C(=O)N[C@@H]2C(=O)N[C@H](C(C)C)C(=O)N3CCC[C@H]3C(=O)N(C)CC(=O)N(C)[C@@H](C(C)C)C(=O)O[C@@H]2C)c(N)c1=O (I: T[dV]P[Sar][NMeV] / II: T[dV]P[Sar][NMeV]; ester I:1-I:C, II:1-II:C; linker I:N-II:N via Actinocin(9to1))",,inactive
C1CCCCC1,,inactive
Cc1ccc(C(C)c2ccc(C)c(C)c2)cc1C,,inactive

# Molecular target: D(2) dopamine receptor (Homo sapiens) (UniProt P14416)
# Assay: Dopamine D2 receptor (DRD2) small molecule antagonists, cell-based qHTS assay (AID 1963595; active = well fitted inhibition curve with a large enough effect in the signal ratio in the repeat runs, with a control signal flat; the % refers to the signal ratio)
# Details: HEK293-DRD2 cAMP HTRF antagonist mode; series mostly up to 92.4 µM
# In short: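 Human DRD2 antagonist qHTS measuring cAMP by HTRF. The cells are exposed to compound for 10 min, then to NKH477 (200 nM) and quinpirole (12 nM) for 30 min at RT, with Ro20-1724 (0.1 mM) present throughout.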
SMILES,"activity change, negative = inhibition",Potency
Cc1cc(C)c(N=Nc2c(O)c(S(=O)(=O)O)cc3cc(S(=O)(=O)O)ccc23)cc1C,0.169% [at 8.38 µM] (inactive),
CC(=O)Nc1c(I)cc(I)c(C(=O)O)c1I,,inactive
C=COCCOCCOCCOC=C,,inactive
CC(=O)[O][Al][O]C(C)=O,,inactive
COc1ccc2cc(C=O)ccc2c1,,inactive
Cc1occc1S,,inactive
CCCN1CCCC[C@H]1C(=O)Nc1c(C)cccc1C,,inactive
Cc1ccc(NC(=O)N(C)C)cc1NC(=O)N(C)C,,inactive
CCN(CC)CCN,,inactive
O=[N+]([O-])c1ccccc1Nc1ccccc1,,inactive
NC(=O)c1ncn([C@@H]2O[C@H](CO)[C@@H](O)[C@H]2O)c1O,,inactive
CC1(C)C(C=C(Cl)Cl)C1C(=O)OCc1cccc(Oc2ccccc2)c1 (centres undefined),,inactive
CC[C@]1(O)C[C@@H]2CN(CCc3c([nH]c4ccccc34)[C@@](C(=O)OC)(c3cc4c(cc3OC)N(C)[C@H]3[C@@](O)(C(=O)OC)[C@H](OC(C)=O)[C@]5(CC)C=CCN6CC[C@]43[C@@H]65)C2)C1,,inactive
O=C(O)c1ccccc1OP(=O)(O)O,,inactive
CCCCN(CCO)CCO,,inactive
COC(OC)C(C)c1ccccc1 (centres undefined),,inactive
Nc1cc(=O)[nH]c(N)n1,,inactive
CCOC(OCC)OCC,,inactive

SMILES,"activity change, negative = inhibition",Potency
C=CCOC(=O)CCCCCC,,inactive
O=C(O)[C@@H](O)[C@H](O)[C@H](O)[C@@H](O)C(=O)O,,inactive
CCCCCCCCCC(C)=O,,inactive
OC/C=C/CO,,inactive
CCCCCCCCCCCCC(=O)O,,inactive
CCCC(=O)c1ccccc1,,inactive
NC(=O)c1cccc([N+](=O)[O-])c1,,inactive
COc1c2ccoc2cc2oc(=O)ccc12,,inactive
CC(C)c1cccc(C(C)C)c1N,,inactive
CCCCCCCCC1CCC(=O)O1 (centres undefined),,inactive
CO[Si](C)(C)OC,,inactive
COCc1ccc(COC)cc1,,inactive
c1c[nH]cn1,,inactive
OC1(c2ccc(Cl)cc2)CCNCC1,,inactive
"Cc1c2oc3c(C)ccc(C(=O)N[C@@H]4C(=O)N[C@H](C(C)C)C(=O)N5CCC[C@H]5C(=O)N(C)CC(=O)N(C)[C@@H](C(C)C)C(=O)O[C@@H]4C)c3nc-2c(C(=O)N[C@@H]2C(=O)N[C@H](C(C)C)C(=O)N3CCC[C@H]3C(=O)N(C)CC(=O)N(C)[C@@H](C(C)C)C(=O)O[C@@H]2C)c(N)c1=O (I: T[dV]P[Sar][NMeV] / II: T[dV]P[Sar][NMeV]; ester I:1-I:C, II:1-II:C; linker I:N-II:N via Actinocin(9to1))",,inactive
C1CCCCC1,,inactive
Cc1ccc(C(C)c2ccc(C)c(C)c2)cc1C,,inactive
